# From PubChem BioAssay (EPA / NIEHS)
# Inconclusive results are not listed. Calls of active or inactive are those of the source. Rule for the calls, unless noted: active = hit-call score of the fitted dose curve at least 0.9, where 1 is the maximum; inconclusive = response in the unintended direction; inactive = score below 0.9.
# Key:
# [1] = read-out: Intercellular Adhesion Molecule 1 (ICAM1), ICAM1 (gene 3383); experiment: BSK_3C_ICAM1: BioMAP Diversity Plus: 3C Assay for Intercellular Adhesion Molecule 1 (ICAM1) Biomarker Activity (AID 2283003; active = hit-call score of the fitted dose curve at least 0.9, where 1 is the maximum; inactive = score below 0.9); details: primary human endothelial cells (HUVEC); actives raise or lower the signal
# In short: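 HUVEC primary cells stimulated under 3C conditions; ICAM1 measured by ELISA 24 h after compound dosing. Curves fitted bidirectionally against the DMSO baseline. Overt cytotoxicity checked by SRB staining of parallel cultures.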
# [2] = target: human Retinoic Acid Receptor beta (RARb), RARB (gene 5915) (UniProt P10826); experiment: ATG_RARb_TRANS: Attagene TRANS-FACTORIAL HepG2 Assay for human Retinoic Acid Receptor beta (AID 2283004)
# In short: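 Induction of reporter mRNA from a chimeric RARb-Gal4 construct was measured by RT-PCR, FAM labelling, HpaI digestion and capillary electrophoresis. Measurements followed 24 h compound treatment of transiently transfected human HepG2 liver cells, with DMSO as baseline.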
# [3] = target: Retinoic acid receptor alpha (Homo sapiens) (UniProt P10276); experiment: ATG_RARa_TRANS: Attagene TRANS-FACTORIAL HepG2 Assay for human Retinoic Acid Receptor alpha (RARa) (AID 2283005);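 for AC50: potency for increased reporter signal meaning RARa activation over DMSO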
# In short: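 HepG2 cells transiently transfected with multiple reporter units expressing chimeric RARα-GAL4 fusion, with GAL4-UAS-driven reporters. After 24 h compound exposure, reporter mRNA induction quantified by RT-PCR and capillary electrophoresis with fluorescent labeling; gain-of-signal fitted relative to DMSO control.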
# [4] = BSK_3C_Proliferation: Cell Proliferation Assessment in the BioMAP Diversity Plus: 3C Assay (AID 2283006; active = hit-call score of the fitted dose curve at least 0.9, where 1 is the maximum; inactive = score below 0.9;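 for AC50: potency may reflect either rise or fall in cell number versus DMSO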); details: primary human endothelial cells (HUVEC)
# In short: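 Subconfluent HUVEC (3C system) cultured with chemical; relative cell number read at 48 h by sulforhodamine B total-protein staining (0.1% SRB after 10% TCA fixation, 560 nm). Bidirectional fit relative to DMSO.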
# [5] = target: Peroxisome proliferator-activated receptor gamma (Homo sapiens) (UniProt P37231); experiment: ATG_PPARg_TRANS: Attagene TRANS-FACTORIAL HepG2 Assay for human Peroxisome Proliferator-activated Receptor-gamma (PPARg) (AID 2283007)
# In short: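 Transient transfection of HepG2 with GAL4-UAS-driven reporter units; chemical dosing 24 h; total RNA → oligo(dT) RT → PCR with reporter primers → 6-FAM primer extension → HpaI digest 2 h 37 C → capillary electrophoresis. Positive direction vs DMSO.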
# [6] = target: Nuclear receptor subfamily 1 group I member 2 (Homo sapiens) (UniProt O75469); experiment: ATG_PXR_TRANS: Attagene TRANS-FACTORIAL HepG2 Assay for human Pregnane X Receptor (PXR) (AID 2283008)
# In short: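 Read-out is fluorescence of labelled reporter cDNA fragments separated by capillary electrophoresis after RT-PCR and HpaI digestion. Source: HepG2 cells carrying PXR-GAL4/UAS reporter constructs, treated 24 h; activity fitted upward relative to DMSO.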
# [7] = target: human Retinoic Acid Receptor gamma (RARg), RARG (gene 5916) (UniProt P13631); experiment: ATG_RARg_TRANS: Attagene TRANS-FACTORIAL HepG2 Assay for human Retinoic Acid Receptor gamma (RARg) (AID 2283009);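 for AC50: AC50 is for reporter induction above DMSO meaning RARg activation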
# In short: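 HepG2 transiently transfected with GAL4-UAS reporter units and chimeric NR-Gal4 constructs; 24 h compound exposure. Reporter mRNA quantified by RT-PCR, FAM labeling, HpaI digestion and capillary electrophoresis; gain-of-signal versus DMSO.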
# [8] = target: human Retinoid X Receptor beta (RXRb), RXRB (gene 6257) (UniProt P28702); experiment: ATG_RXRb_TRANS: Attagene TRANS-FACTORIAL HepG2 Assay for human Retinoid X Receptor beta (RXRb) (AID 2283013)
# In short: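 HepG2 cells were transiently transfected with multiplexed GAL4-UAS reporters and a chimeric RXRb-Gal4 construct, then exposed for 24 h. Reporter mRNA was quantified by RT-PCR, FAM labeling, HpaI digestion and capillary electrophoresis; gain of signal was scored against DMSO.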
# [9] = target: Retinoic acid receptor RXR-alpha (Homo sapiens) (UniProt P19793); experiment: ATG_RXRa_TRANS: Attagene TRANS-FACTORIAL HepG2 Assay for human Retinoid X Receptor alpha (RXRa) (AID 2283012)
# In short: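 HepG2 cells transiently transfected with GAL4-UAS reporter units and chimeric RXRa-Gal4 protein, treated 24 h. Reporter mRNA measured by RT-PCR, fluorescent labelling, HpaI digestion and capillary electrophoresis. Induction fitted against DMSO.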
# [10] = target: human Thyroid Receptor alpha (THRa1), THRA (gene 7067) (UniProt P10827); experiment: ATG_THRa1_TRANS: Attagene TRANS-FACTORIAL HepG2 Assay for human Thyroid Receptor alpha (THRa1) (AID 2283014)
# In short: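 Transcripts from GAL4-UAS-driven reporters, measured after 24 h compound exposure by RT-PCR plus capillary electrophoresis of 6-FAM-labeled fragments, were fitted for gain of signal relative to DMSO. Cells: transiently transfected HepG2 expressing NR-Gal4 chimeras.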
# Sequence of human Thyroid Receptor alpha (THRa1), THRA (gene 7067) (P10827 whole entry, looked up, the tested form may be a part): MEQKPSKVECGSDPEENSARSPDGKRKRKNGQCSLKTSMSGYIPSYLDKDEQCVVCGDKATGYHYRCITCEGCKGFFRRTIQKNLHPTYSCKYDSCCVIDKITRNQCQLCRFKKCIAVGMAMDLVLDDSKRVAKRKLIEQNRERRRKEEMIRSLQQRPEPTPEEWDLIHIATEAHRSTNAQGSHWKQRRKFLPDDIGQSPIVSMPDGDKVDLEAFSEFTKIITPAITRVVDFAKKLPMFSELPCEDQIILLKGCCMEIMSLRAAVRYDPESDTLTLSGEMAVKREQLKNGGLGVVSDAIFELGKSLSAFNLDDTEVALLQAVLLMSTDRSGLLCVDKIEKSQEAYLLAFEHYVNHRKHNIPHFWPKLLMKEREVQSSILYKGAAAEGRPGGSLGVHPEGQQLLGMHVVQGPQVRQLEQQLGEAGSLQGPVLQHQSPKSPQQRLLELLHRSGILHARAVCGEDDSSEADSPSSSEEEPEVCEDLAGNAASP
# Sequence of Retinoic acid receptor alpha (Homo sapiens) (P10276 whole entry, looked up, the tested form may be a part): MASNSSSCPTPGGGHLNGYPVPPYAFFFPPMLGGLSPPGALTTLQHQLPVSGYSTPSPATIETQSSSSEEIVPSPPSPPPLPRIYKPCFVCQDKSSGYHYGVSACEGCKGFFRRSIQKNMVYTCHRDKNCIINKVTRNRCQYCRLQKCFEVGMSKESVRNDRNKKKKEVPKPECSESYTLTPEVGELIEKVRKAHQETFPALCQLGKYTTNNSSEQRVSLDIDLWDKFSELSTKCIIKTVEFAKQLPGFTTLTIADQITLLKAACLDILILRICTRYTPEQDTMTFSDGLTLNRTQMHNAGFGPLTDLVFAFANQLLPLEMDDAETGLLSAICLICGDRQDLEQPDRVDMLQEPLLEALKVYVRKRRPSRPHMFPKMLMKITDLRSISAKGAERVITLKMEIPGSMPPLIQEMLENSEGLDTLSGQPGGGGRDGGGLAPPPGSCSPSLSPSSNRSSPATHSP
# Sequence of human Retinoic Acid Receptor gamma (RARg), RARG (gene 5916) (P13631 whole entry, looked up, the tested form may be a part): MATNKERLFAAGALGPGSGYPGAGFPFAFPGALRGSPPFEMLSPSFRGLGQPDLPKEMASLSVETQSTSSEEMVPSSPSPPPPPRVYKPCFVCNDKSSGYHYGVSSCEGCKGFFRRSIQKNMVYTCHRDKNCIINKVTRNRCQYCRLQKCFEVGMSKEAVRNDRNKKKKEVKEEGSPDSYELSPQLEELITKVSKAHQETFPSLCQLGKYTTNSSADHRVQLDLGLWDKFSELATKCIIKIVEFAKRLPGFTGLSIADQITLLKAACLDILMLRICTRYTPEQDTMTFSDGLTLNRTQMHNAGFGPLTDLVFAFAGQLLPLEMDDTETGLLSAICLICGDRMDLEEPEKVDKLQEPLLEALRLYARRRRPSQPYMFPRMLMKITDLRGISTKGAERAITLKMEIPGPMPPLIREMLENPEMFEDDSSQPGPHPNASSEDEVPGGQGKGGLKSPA
# Sequence of Retinoic acid receptor RXR-alpha (Homo sapiens) (P19793 whole entry, looked up, the tested form may be a part): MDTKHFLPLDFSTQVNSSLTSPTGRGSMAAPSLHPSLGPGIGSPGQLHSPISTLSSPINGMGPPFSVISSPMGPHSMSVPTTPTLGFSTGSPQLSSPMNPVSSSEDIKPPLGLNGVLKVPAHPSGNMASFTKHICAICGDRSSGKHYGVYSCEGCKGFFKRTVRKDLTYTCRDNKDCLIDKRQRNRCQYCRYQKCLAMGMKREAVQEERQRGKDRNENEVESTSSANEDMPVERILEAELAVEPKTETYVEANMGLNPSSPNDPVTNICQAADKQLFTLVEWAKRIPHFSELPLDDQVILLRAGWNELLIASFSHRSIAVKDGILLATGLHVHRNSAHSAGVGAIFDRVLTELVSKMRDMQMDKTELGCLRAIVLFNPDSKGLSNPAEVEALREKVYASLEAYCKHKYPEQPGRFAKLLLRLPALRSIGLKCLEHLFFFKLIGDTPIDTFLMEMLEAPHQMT
# Sequence of human Retinoic Acid Receptor beta (RARb), RARB (gene 5915) (P10826 whole entry, looked up, the tested form may be a part): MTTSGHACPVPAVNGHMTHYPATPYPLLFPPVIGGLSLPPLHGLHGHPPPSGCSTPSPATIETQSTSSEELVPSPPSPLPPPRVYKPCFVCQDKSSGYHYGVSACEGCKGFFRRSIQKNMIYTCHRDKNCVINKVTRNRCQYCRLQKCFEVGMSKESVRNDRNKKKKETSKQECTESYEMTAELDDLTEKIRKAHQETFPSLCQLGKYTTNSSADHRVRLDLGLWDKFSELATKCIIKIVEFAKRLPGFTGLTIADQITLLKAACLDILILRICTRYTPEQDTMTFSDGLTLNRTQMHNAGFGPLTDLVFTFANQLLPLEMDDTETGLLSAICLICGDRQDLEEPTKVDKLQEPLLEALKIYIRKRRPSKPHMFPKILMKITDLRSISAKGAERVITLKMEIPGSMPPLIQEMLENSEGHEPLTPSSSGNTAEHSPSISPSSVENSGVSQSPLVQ
# Sequence of Peroxisome proliferator-activated receptor gamma (Homo sapiens) (P37231 whole entry, looked up, the tested form may be a part): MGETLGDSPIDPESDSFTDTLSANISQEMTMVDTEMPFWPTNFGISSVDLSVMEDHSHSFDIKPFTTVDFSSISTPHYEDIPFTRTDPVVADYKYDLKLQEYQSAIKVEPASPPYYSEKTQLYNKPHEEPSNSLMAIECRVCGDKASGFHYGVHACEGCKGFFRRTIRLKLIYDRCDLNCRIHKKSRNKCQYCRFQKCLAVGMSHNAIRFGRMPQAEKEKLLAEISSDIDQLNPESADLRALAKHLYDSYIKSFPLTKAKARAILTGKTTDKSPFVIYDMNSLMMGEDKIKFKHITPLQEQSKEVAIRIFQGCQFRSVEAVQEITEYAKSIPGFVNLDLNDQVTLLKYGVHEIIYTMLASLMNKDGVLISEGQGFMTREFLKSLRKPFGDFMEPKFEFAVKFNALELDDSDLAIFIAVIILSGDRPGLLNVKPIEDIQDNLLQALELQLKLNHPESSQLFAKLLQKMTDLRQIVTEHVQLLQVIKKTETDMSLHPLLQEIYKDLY
# Sequence of human Retinoid X Receptor beta (RXRb), RXRB (gene 6257) (P28702 whole entry, looked up, the tested form may be a part): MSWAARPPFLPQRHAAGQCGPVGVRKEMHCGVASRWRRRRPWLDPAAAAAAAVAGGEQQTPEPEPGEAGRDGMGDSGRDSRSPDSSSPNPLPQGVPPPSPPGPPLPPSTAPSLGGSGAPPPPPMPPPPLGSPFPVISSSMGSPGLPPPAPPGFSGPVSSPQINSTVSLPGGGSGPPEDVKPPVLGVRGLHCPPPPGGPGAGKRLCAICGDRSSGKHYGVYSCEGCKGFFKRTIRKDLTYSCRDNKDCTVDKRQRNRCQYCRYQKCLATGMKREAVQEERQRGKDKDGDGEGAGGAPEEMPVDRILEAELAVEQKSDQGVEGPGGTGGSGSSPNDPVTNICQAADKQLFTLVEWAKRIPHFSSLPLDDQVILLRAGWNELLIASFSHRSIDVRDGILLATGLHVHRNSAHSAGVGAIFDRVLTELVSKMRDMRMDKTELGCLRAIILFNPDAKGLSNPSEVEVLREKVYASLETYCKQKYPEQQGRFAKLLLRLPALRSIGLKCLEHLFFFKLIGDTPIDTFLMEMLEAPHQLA
# Sequence of Nuclear receptor subfamily 1 group I member 2 (Homo sapiens) (O75469 whole entry, looked up, the tested form may be a part): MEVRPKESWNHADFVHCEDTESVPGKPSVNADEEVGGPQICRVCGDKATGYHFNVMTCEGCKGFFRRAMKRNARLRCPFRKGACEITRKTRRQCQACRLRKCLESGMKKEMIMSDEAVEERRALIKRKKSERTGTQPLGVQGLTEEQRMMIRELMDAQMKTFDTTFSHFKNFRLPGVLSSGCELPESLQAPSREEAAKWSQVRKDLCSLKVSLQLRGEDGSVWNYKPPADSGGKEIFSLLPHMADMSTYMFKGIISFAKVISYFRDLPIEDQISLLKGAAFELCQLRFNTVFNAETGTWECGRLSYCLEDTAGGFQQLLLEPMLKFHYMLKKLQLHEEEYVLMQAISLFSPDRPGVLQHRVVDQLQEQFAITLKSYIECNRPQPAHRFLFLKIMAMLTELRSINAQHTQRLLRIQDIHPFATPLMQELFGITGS
structure (smiles),measurement,setting,value
CCOCCO,outcome,[1],inactive
same,outcome,[2],inactive
Cc1c(-c2cccnc2)c2ccccc2n1CCCCC(=O)O,outcome,[1],inactive
same,outcome,[2],inactive
same,outcome,[3],inactive
same,AC50,[4],17.4 µM (active)
same,AC50,[5],22.4 µM (active)
same,outcome,[6],inactive
same,outcome,[7],inactive
same,outcome,[8],inactive
CC(C)CCCCCCOC(=O)c1ccc(C(=O)OCCCCCCC(C)C)c(C(=O)OCCCCCCC(C)C)c1,outcome,[1],inactive
same,outcome,[2],inactive
same,outcome,[3],inactive
same,outcome,[5],inactive
same,outcome,[9],inactive
same,AC50,[8],63.2 µM (active)
CC(C)=CCCC(C)CCO (stereo unspecified),outcome,[1],inactive
same,outcome,[2],inactive
same,AC50,[5],42.6 µM (active)
CCOC(=O)c1ccc(C2CCC(NC[C@H](O)COc3ccc(O)c(NS(C)(=O)=O)c3)CC2)cc1 (stereo partly specified),outcome,[1],inactive
same,AC50,[2],52.3 µM (active)
same,outcome,[3],inactive
same,outcome,[5],inactive
same,outcome,[7],inactive
same,AC50,[9],54.3 µM (active)
CC(C)=CCC/C(C)=C/CO,outcome,[1],inactive
same,outcome,[2],inactive
same,AC50,[5],63.6 µM (active)
same,outcome,[6],inactive
same,outcome,[9],inactive
same,outcome,[8],inactive
Cc1ccc(S(=O)(=O)O)cc1C,outcome,[1],inactive
same,outcome,[2],inactive
same,outcome,[3],inactive
same,outcome,[5],inactive
same,outcome,[6],inactive
same,outcome,[9],inactive
same,outcome,[8],inactive
CCCCCCCCO,outcome,[1],inactive
same,outcome,[2],inactive
same,outcome,[4],inactive
same,outcome,[5],inactive
same,outcome,[7],inactive
same,outcome,[9],inactive
COCCOCCOCCOC,outcome,[1],inactive
same,outcome,[2],inactive
same,outcome,[3],inactive
same,outcome,[5],inactive
same,outcome,[6],inactive
same,outcome,[7],inactive
same,outcome,[9],inactive
same,outcome,[8],inactive
same,outcome,[10],inactive
O=C1CCCCCN1,outcome,[1],inactive
same,outcome,[2],inactive
same,outcome,[3],inactive
same,outcome,[4],inactive
same,outcome,[7],inactive
same,outcome,[9],inactive
CNS(=O)(=O)c1cc(C(=O)N2CCC(CCN3C4CCC3CC(n3c(C)nc5ccccc53)C4)(c3cccc(F)c3)CC2)c(Cl)cc1F (stereo unspecified),outcome,[1],inactive
same,outcome,[2],inactive
same,AC50,[4],15.4 µM (active)
same,outcome,[7],inactive
same,outcome,[8],inactive
same,outcome,[10],inactive
Nc1cccc(N)c1,outcome,[1],inactive
same,outcome,[2],inactive
same,outcome,[3],inactive
same,outcome,[6],inactive
same,outcome,[7],inactive
same,outcome,[9],inactive
same,outcome,[10],inactive
C=CCCCCCCCCC(=O)O,outcome,[1],inactive
same,outcome,[2],inactive
same,outcome,[3],inactive
same,AC50,[5],69.1 µM (active)
same,outcome,[6],inactive
same,outcome,[7],inactive
same,outcome,[9],inactive
same,AC50,[8],74.8 µM (active)
CC(C)CCO,outcome,[1],inactive
same,outcome,[2],inactive
same,outcome,[3],inactive
same,outcome,[4],inactive
same,outcome,[5],inactive
same,outcome,[7],inactive
same,outcome,[9],inactive
same,outcome,[8],inactive
same,outcome,[10],inactive
C1=CCCC=CCCC=CCC1,outcome,[1],inactive
same,outcome,[2],inactive
same,outcome,[3],inactive
same,outcome,[4],inactive
same,AC50,[7],26.9 µM (active)
same,outcome,[9],inactive
same,AC50,[8],63.5 µM (active)
CCNc1ccccc1,outcome,[1],inactive
same,outcome,[2],inactive
same,outcome,[3],inactive
same,outcome,[4],inactive
same,outcome,[5],inactive
same,outcome,[6],inactive
same,outcome,[7],inactive
same,outcome,[8],inactive
same,outcome,[10],inactive
CCOC(=O)COc1ccc2c(c1)CC(NCC(O)c1cccc(Cl)c1)CC2 (stereo unspecified),AC50,[1],28.4 µM (active)
same,outcome,[2],inactive
same,AC50,[4],15.3 µM (active)
same,AC50,[5],21.7 µM (active)
same,outcome,[6],inactive
same,outcome,[7],inactive
same,outcome,[8],inactive
same,outcome,[10],inactive
O=C(OC[C@H]1O[C@@H](OC(=O)c2cc(O)c(O)c(OC(=O)c3cc(O)c(O)c(O)c3)c2)[C@H](OC(=O)c2cc(O)c(O)c(OC(=O)c3cc(O)c(O)c(O)c3)c2)[C@@H](OC(=O)c2cc(O)c(O)c(OC(=O)c3cc(O)c(O)c(O)c3)c2)[C@@H]1OC(=O)c1cc(O)c(O)c(OC(=O)c2cc(O)c(O)c(O)c2)c1)c1cc(O)c(O)c(OC(=O)c2cc(O)c(O)c(O)c2)c1,outcome,[1],inactive
same,outcome,[2],inactive
same,outcome,[3],inactive
same,AC50,[4],9.47 µM (active)
same,outcome,[5],inactive
same,outcome,[6],inactive
same,outcome,[7],inactive
same,outcome,[9],inactive
same,outcome,[8],inactive
same,outcome,[10],inactive
C[C@](N)(Cc1ccc(O)c(O)c1)C(=O)O,outcome,[1],inactive
same,outcome,[2],inactive
same,outcome,[4],inactive
same,outcome,[8],inactive
same,outcome,[10],inactive
Cc1ccc(C)c(O)c1,outcome,[1],inactive
same,outcome,[2],inactive
same,outcome,[3],inactive
same,outcome,[4],inactive
same,outcome,[5],inactive
same,outcome,[7],inactive
Cn1cnc([N+](=O)[O-])c1Sc1ncnc2nc[nH]c12,outcome,[1],inactive
same,outcome,[2],inactive
same,outcome,[3],inactive
same,AC50,[5],39.9 µM (active)
same,AC50,[6],29.8 µM (active)
same,AC50,[7],26.1 µM (active)
same,outcome,[9],inactive
same,outcome,[8],inactive
same,AC50,[10],27.2 µM (active)
CC1=CC(=O)CC(C)(C)C1,outcome,[1],inactive
COC(=O)c1ccccc1O,outcome,[1],inactive
same,outcome,[2],inactive
same,outcome,[3],inactive
same,outcome,[4],inactive
same,outcome,[7],inactive
same,outcome,[9],inactive
same,AC50,[8],2.1 µM (active)
CC(=O)c1ccc2c(c1)[C@H](NC(=O)c1ccc(F)cc1)[C@@H](O)C(C)(C)O2,outcome,[1],inactive
same,outcome,[2],inactive
same,outcome,[4],inactive
same,outcome,[5],inactive
same,AC50,[6],12.7 µM (active)
same,outcome,[7],inactive
CC(C)CCCCCCCOC(=O)CCCCC(=O)OCCCCCCCC(C)C,outcome,[1],inactive
same,outcome,[2],inactive
same,AC50,[3],28.8 µM (active)
same,outcome,[4],inactive
same,outcome,[7],inactive
same,AC50,[8],100 µM (active)
O=C(O)c1cccc(N(Cc2cccnc2)c2ccc(OC(F)F)c(OC(F)F)c2)c1,outcome,[1],inactive
same,outcome,[2],inactive
same,AC50,[5],6.66 µM (active)
same,outcome,[7],inactive
same,outcome,[9],inactive
O=C(O)CCN(C1(C(=O)NO)CCCC1)S(=O)(=O)c1ccc(Oc2ccc(F)cc2)cc1,outcome,[1],inactive
same,outcome,[2],inactive
same,outcome,[5],inactive
same,outcome,[6],inactive
same,outcome,[7],inactive
same,outcome,[9],inactive
same,outcome,[8],inactive
same,outcome,[10],inactive
CC[C@H]1CC[C@H](NCc2cc3c(cc2OC)[C@H]2C[C@H]2C(=O)N3C)[C@H](c2ccccc2)N1,outcome,[1],inactive
same,outcome,[2],inactive
same,outcome,[5],inactive
same,AC50,[6],3.94 µM (active)
same,outcome,[7],inactive
same,outcome,[9],inactive
same,outcome,[8],inactive
CCN(C(=O)c1cc(C)cc(OC[C@H](C)Nc2ccncc2)c1)C(C)C,outcome,[1],inactive
same,outcome,[2],inactive
same,outcome,[3],inactive
same,outcome,[5],inactive
same,outcome,[7],inactive
same,outcome,[9],inactive
O=C1OC(=O)C2C3C=CC(C3)C12 (stereo unspecified),outcome,[1],inactive
same,outcome,[4],inactive
same,outcome,[5],inactive
same,outcome,[9],inactive
same,outcome,[8],inactive
CNCc1ccc(NC(=O)c2c[nH]c3c2C(=O)CCC3)cc1,outcome,[1],inactive
same,outcome,[3],inactive
same,outcome,[4],inactive
same,outcome,[5],inactive
same,outcome,[7],inactive
same,outcome,[9],inactive
same,outcome,[10],inactive
Cc1[nH]cnc1C[C@H]1CCc2c(C)c3ccccc3n2C1=O,outcome,[1],inactive
same,outcome,[3],inactive
same,AC50,[4],26.1 µM (active)
same,outcome,[7],inactive
same,outcome,[9],inactive
same,outcome,[8],inactive
same,outcome,[10],inactive
CC(C)(O)c1coc(S(=O)(=O)NC(=O)Nc2c3c(cc4c2CCC4)CCC3)c1,outcome,[1],inactive
same,outcome,[4],inactive
same,AC50,[5],44.9 µM (active)
same,outcome,[7],inactive
same,outcome,[8],inactive
same,outcome,[10],inactive
COc1ccc(/C=C/S(=O)(=O)NC(=O)c2ccc(C)cc2Cl)cc1,outcome,[1],inactive
same,AC50,[4],7.08 µM (active)
same,AC50,[5],23.7 µM (active)
same,outcome,[9],inactive
Cc1ccc(O)cc1,outcome,[1],inactive
same,outcome,[4],inactive
CN(C)c1ccc(Cc2ccc(N(C)C)cc2)cc1,outcome,[1],inactive
same,outcome,[2],inactive
same,AC50,[5],23.1 µM (active)
same,outcome,[7],inactive
same,outcome,[9],inactive
same,outcome,[10],inactive
O=C(CCCCCCCCc1cccnc1)N1CCC(C=C(c2ccccc2)c2ccccc2)CC1,AC50,[1],15.4 µM (active)
same,AC50,[4],5.66 µM (active)
same,AC50,[5],1.41 µM (active)
same,outcome,[9],inactive
same,outcome,[8],inactive
